Here are results for 40 compounds from PubChem BioAssay (NCATS).

Inconclusive results are not listed. Unmarked numbers belong to inactive results. Activity calls are given as the source filed them. Calls come from the whole dose curve; as a rule, active = well fitted cell-killing curve with a large enough effect; inconclusive = small, poorly fitted or top-dose-only effect, or effect the other way; inactive = no such curve, though single readings can be large or run the other way.
Potency is the fitted concentration of half-maximal effect.

The nature of this test: Quantitative High-Throughput drug screen in 47 multiple myeloma cell lines against the NCATS MIPE library collection: JJN3_DSMZ cell viability assay (AID 1918966; note: nearly all actives have a fitted effect of over 50% in size). The following applies: JJN3 myeloma cells viability, CellTiter-Glo ATP, 48 h; series mostly up to 45.8 µM; viability, % of DMSO: at the top concentration. The text has this:
PI: Beverly A. Mock Ph.D.
Laboratory of Cancer Biology and Genetics,
Center for Cancer Research, National Cancer Institute,
National Institute of Health, Bethesda, Maryland
Drug resistance and disease progression are common in multiple myeloma (MM) patients, underscoring the need for new therapeutic combinations. […] We hypothesized that effective combinations would reduce MYC expression and enhance p16 activity. […] These preclinical data identify potentially useful drug combinations for evaluation in drug-resistant MM and reveal potential mechanisms of combined drug sensitivity.
Described herein is the primary MIPE qHTS used to cherrypick compounds. Validated compounds were then further tested for potential synergistic activiy.
[1] Peat TJ, Gaikwad SM, Dubois W, Gyabaah-Kessie N, Zhang S, Gorjifard S, Phyo Z, Andres M, Hughitt VK, Simpson RM, Miller MA, Girvin AT, Taylor A, Williams D, D'Antonio N, Zhang Y, Rajagopalan A, Flietner E, Wilson K, Zhang X, Shinn P, Klumpp-Thomas C, McKnight C, Itkin Z, Chen L, Kazandijian D, Zhang J, Michalowski AM, Simmons JK, Keats J, Thomas CJ, Mock BA. Drug combinations identified by high-throughput screening promote cell cycle transition and upregulate Smad pathways in myeloma. Cancer Lett. 2023 Aug 1;568:216284. doi: 10.1016/j.canlet.2023.216284. Epub 2023 Jun 24. PMID: 37356470; PMCID: PMC10408729.
SEQUENCE No. (e.g., 1, 2, 3, etc.); […] (e.g., Cells, Incubation, Reagent, etc.); VALUE and DESCRIPTION.
1; Cells; 5 uL; white, solid bottom 1536-well Greiner assay plate.
2; Compounds; 23 nL; Kalypsis pin tool (Wako USA) equipped with a 1536-well pin head to transfer to the assay plates.
3; Incubation; 48 hours; 37C incubation.
4; Reagent;5uL; CellTiter Glo (Promega).
5; Detector; 425V; Luminescence; Viewlux PerkinElmer.
NOTES (numbers refer to Sequence numbers above)
1. The cell-based screening methods employed in this study were like those previously published. Briefly, the corresponding myeloma cell lines were screened in 1,536-well plates with 500 cells, 5-uL per well for inhibition of cell viability (assessed by measuring ATP levels with CellTiterGlo).
2. NCATS MIPE 4.0 library of approved and investigational drugs were added using the Kalypsis pin tool. Wells treated with DMSO only for 100% viability and media only wells for 0% viability were used as controls.
3. The assay plates were covered and incubated for 48 hours in a 37C, 5% CO2 incubator with controlled humidity.
4. After 48 hours, CellTilter-GloTM luminescent substrate mix (Promega) reagent was added to the assay plate and plates we incubated for 5 min at room temperature.
5. Signal was measured as median relative luminescence units on a ViewLux (PerkinElmer) multiplate reader.
[1] Heske CM, Davis MI, Baumgart JT, Wilson K, Gormally MV, Chen L, Zhang X, Ceribelli M, Duveau DY, Guha R, Ferrer M, Arnaldez FI, Ji J, Tran HL, Zhang Y, Mendoza A, Helman LJ, Thomas CJ. Matrix Screen Identifies Synergistic Combination of PARP Inhibitors and Nicotinamide Phosphoribosyltransferase (NAMPT) Inhibitors in Ewing Sarcoma. Clin Cancer Res. 2017 Dec 1;23(23):7301-7311. doi: 10.1158/1078-0432.CCR-17-1121. Epub 2017 Sep 12. PMID: 28899971; PMCID: PMC6636827.
Background: ATP-based viability assays read luminescence as a measure of living cells.
As for `COc1cc([C@@H]2c3cc4c(cc3[C@@H](O)C3COC(=O)C32)OCO4)cc(OC)c1O` (stereo not given in full), the Potency was 118 nM (active).

Turning to `O=[N+]([O-])c1ncc[nH]1`, the “viability, % of DMSO” value is 106%.

Consider `CC[C@H]1C=CC=CC[C@@H](C)[C@H](O)[C@@](C)(O)C(=O)[C@@H](C)[C@H](O)[C@@H](C)C(=O)[C@@H](C)[C@H](O)[C@@H](C)C=CC(=O)O[C@@H]2[C@@H](C)[C@H](CC1)O[C@]1(CC[C@H](C)[C@H](C[C@@H](C)O)O1)[C@H]2C`, for which the Potency was 18700 nM (active).

As for `CC[C@@]1(O)C(=O)OCc2c1cc1n(c2=O)Cc2cc3ccccc3nc2-1`, the Potency was 743 nM (active).

Regarding `CC[C@@H]1[C@@H](C)O[C@@](O)([C@@H](C)[C@H](O)[C@H](C)[C@H]2OC(=O)C=CC=C[C@@H](C)[C@@H]([C@@H](C)[C@@H](O)[C@H](C)[C@@]3(O)C[C@H](O[C@H]4C[C@H](O)[C@H](O)[C@H](C)O4)[C@H](CC)[C@@H](C)O3)OC(=O)C=CC=C[C@@H]2C)C[C@H]1O[C@H]1C[C@H](O)[C@H](O)[C@H](C)O1`, the Potency is 833 nM (active).

Regarding `C=C1C[C@H]2[C@H]3CCC(=O)[C@@]3(C)CC[C@@H]2[C@@]2(C)C=CC(=O)C=C12`, the Potency is 14800 nM (active).

Consider `O=S(=O)(CC1CS1)c1ccc(Oc2ccccc2)cc1` (stereo not given), for which the Potency was 11800 nM (active).

Regarding `CC1=C(O)C(=O)C=C2C1=CC=C1[C@@]2(C)CC[C@@]2(C)[C@@H]3C[C@](C)(C(=O)O)CC[C@]3(C)CC[C@]12C`, the Potency was 743 nM (active).

For the compound `CCNC(=O)C[C@@H]1N=C(c2ccc(Cl)cc2)c2cc(OC)ccc2-n2c(C)nnc21`, the Potency is 148 nM (active).

As for `Cc1c(C(=O)c2cccc3ccccc23)c2cccc3c2n1[C@H](CN1CCOCC1)CO3`, the Potency was 16600 nM (active).

Consider `N=c1c2c(-c3ccccc3)c(-c3ccccc3)n(Cc3ccccc3)c2ncn1C1CCC(O)CC1` (stereo not given), for which the Potency is 18700 nM (active).

On to `CN[C@@H]1Cc2cccc3[nH]c(=O)n(c23)C1`, for which the “viability, % of DMSO” value is 91%.

`CN(C)[C@@H]1C(=O)C(C(N)=O)=C(O)[C@@]2(O)C(=O)C3=C(O)c4c(O)cccc4[C@@](C)(O)[C@H]3[C@H](O)[C@@H]12`: the Potency is 9350 nM (active).

For the compound `C[C@](O)(COc1ccc(C#N)cc1)C(=O)Nc1ccc(C#N)c(C(F)(F)F)c1`, the “viability, % of DMSO” value was 106%.

Consider `COCC1(CO)C(=O)C2CCN1CC2` (stereo not given), for which the Potency is 590 nM (active).

`O=S(=O)(F)Cc1ccccc1`: the “viability, % of DMSO” value was 133%.

Consider `CC(C)N[C@@H]1CCn2c(=O)[nH]c3cccc(c32)[C@@H]1O`, for which the Potency was 9350 nM (active).

`C[C@@H]1O[C@@H](O[C@@H]2C=C3CC[C@@H]4[C@@H](CC[C@]5(C)[C@H](c6ccc(=O)oc6)CC[C@@]45O)[C@@]3(C)CC2)[C@H](O)[C@H](O)[C@H]1O`: the Potency is 46.9 nM (active).

Consider `CC1=NN=C(c2ccc(N)cc2)c2cc3c(cc2C1)OCO3`, for which the “viability, % of DMSO” value is 119%.

For the compound `C=CCON=C(C[C@H]1O[C@@H]2O[C@]3(C)CC[C@@H]4[C@H](C)CC[C@@H]([C@H]1C)[C@@]24OO3)[C@H]1O[C@@H]2O[C@]3(C)CC[C@H]4[C@H](C)CC[C@@H]([C@@H]1C)[C@@]24OO3`, the Potency is 418 nM (active).

For `COC[C@H]1OC(=O)c2coc3c2[C@@]1(C)C1=C(C3=O)[C@@H]2CC[C@H](O)[C@@]2(C)C[C@@H]1OC(C)=O`, the Potency was 3320 nM (active).

Regarding `CCN1CCN(C(=O)Cc2ccc(Nc3ncc(F)c(Nc4ccc(C(=O)Nc5ccccc5Cl)cc4)n3)cc2)CC1`, the Potency was 7430 nM (active).

With `C[C@@H]1CC[C@H]2[C@@H](C)C(=O)O[C@@H]3O[C@@]4(C)CC[C@H]1[C@]32OO4`, the Potency was 13.2 nM (active).

As for `CC(=Cc1csc(C)n1)[C@@H]1C[C@H]2O[C@@H]2CCC[C@H](C)[C@@H](O)[C@@H](C)C(=O)C(C)(C)[C@@H](O)CC(=O)O1`, the Potency is 264 nM (active).

Consider `O=c1[nH]c2ccc(Cl)cc2c(N[C@@H]2CN3CCC2CC3)c1-c1nc2ccccc2[nH]1`, for which the Potency was 1050 nM (active).

For the compound `CCCC[N+]1(C)[C@H]2CC(OC(=O)[C@H](CO)c3ccccc3)C[C@H]1[C@H]1O[C@H]12` (stereo not given in full), the “viability, % of DMSO” value was 137%.

Regarding `O=c1cccc2n1CC1CNC[C@H]2C1`, the “viability, % of DMSO” value was 129%.

For `CC=C(C)C(=O)O[C@H]1C(C)=C2[C@@H]3OC(=O)[C@@](C)(O)[C@@]3(O)[C@@H](OC(=O)CCC)C[C@](C)(OC(C)=O)[C@@H]2[C@@H]1OC(=O)CCCCCCC`, the Potency was 46.9 nM (active).

`C[C@H]1CCCC=CC2C[C@H](O)C[C@@H]2[C@H](O)C=CC(=O)O1` (stereo not given in full): the “viability, % of DMSO” value is 5.76%.

`O=c1[nH]c2ccccc2n1C1CCN(Cc2ccc(-c3[nH]c4cc5ncnc5cc4nc3-c3ccccc3)cc2)CC1`: the Potency is 29600 nM (active).

Take `CC(C)N(CCNC(=O)CN1CCCC1=O)C(C)C`: the “viability, % of DMSO” value is 143%.

Take `C1=C2CCCN[C@H]2[C@@H]2C[C@H]1[C@@H]1CCCCN1C2`: the “viability, % of DMSO” value was 109%.

As for `C[C@]12Cc3cn[nH]c3C[C@@H]1CC[C@@H]1[C@H]2CC[C@@]2(C)[C@H]1CC[C@]2(C)O`, the Potency was 14800 nM (active).

On to `CC(C)[C@]12O[C@@H]1[C@@H]1O[C@]13[C@]1(O[C@H]1C[C@@H]1C4=C(CC[C@@]13C)C(=O)OC4)[C@H]2O`, for which the “viability, % of DMSO” value was 1.11%.

Regarding `COc1ccc2c(c[n+](C)c3c4cc5c(cc4ccc23)OCO5)c1OC`, the Potency was 2640 nM (active).

Turning to `c1ccc(CCCN2CCN(CCOC(c3ccccc3)c3ccccc3)CC2)cc1`, the Potency is 20900 nM (active).

On to `Cc1[nH]nc2ccc(-c3cncc(OC[C@@H](N)Cc4c[nH]c5ccccc45)c3)cc12`, for which the Potency was 264 nM (active).

On to `CCCCCC[C@H]1C(=O)O[C@H](C)[C@H](NC(=O)c2cccc(NC=O)c2O)C(=O)O[C@@H](C)[C@@H]1OC(=O)CC(C)C`, for which the Potency is 296 nM (active).

With `CN1CCN(c2ccc([N+](=O)[O-])c3no[n+]([O-])c23)CC1`, the Potency is 18700 nM (active).

As to `CN1[C@H]2CC(O)C[C@H]1[C@H]1O[C@H]12` (stereo not given in full), the Potency is 18700 nM (active).
